Results filed as inconclusive are left out. A call without a number means that no potency is given here. Calls of active or inactive are those of the source. Unless noted, calls come from the whole dose curve.
Columns and labels:
[1] = qHTS for Inhibitors of the Functional Ribonucleoprotein Complex (vRNP) of Lassa (LASV) Arenavirus: LASV Primary Screen - GLuc reporter signal (AID 1347082; calls by dose curve; tested in HEK293 reporter line; note: nearly all actives have a fitted effect of over 60% in size); details: LASV minigenome vRNP, Gaussia luciferase reporter; series mostly up to 57.5 µM
[2] = qHTS for Inhibitors of the Functional Ribonucleoprotein Complex (vRNP) of Lassa (LASV) Arenavirus: Viability assay - alamar blue signal for LASV Primary Screen (AID 1347083; calls by dose curve; tested in HEK293 reporter line; note: nearly all actives have a fitted effect of over 80% in size; note: potency is the fitted concentration of half-maximal effect); details: cell viability, alamar blue fluorescence (LASV minigenome counter-screen); series mostly up to 57.5 µM
[3] = qHTS for Inhibitors of the Functional Ribonucleoprotein Complex (vRNP) of Lymphocytic Choriomeningitis Arenaviruses (LCMV): Viability assay - alamar blue signal for LCMV Primary Screen (AID 1347085; calls by dose curve; tested in HEK293 reporter line; note: nearly all actives have a fitted effect of over 80% in size; note: potency is the fitted concentration of half-maximal effect); details: alamar blue viability counter-screen, LCMV vRNP screen cells; series mostly up to 57.5 µM
[4] = target: Nucleoprotein (Lymphocytic choriomeningitis virus (strain Armstrong)) (UniProt P09992); experiment: qHTS for Inhibitors of the Functional Ribonucleoprotein Complex (vRNP) of Lymphocytic Choriomeningitis Arenaviruses (LCMV): LCMV Primary Screen - GLuc reporter signal (AID 1347086); details: LCMV minigenome vRNP cell assay, Gaussia luciferase reporter; series mostly up to 57.5 µM; note: nearly all actives have a fitted effect of over 70% in size
Nucleoprotein (Lymphocytic choriomeningitis virus (strain Armstrong)), sequence (P09992 whole entry, looked up): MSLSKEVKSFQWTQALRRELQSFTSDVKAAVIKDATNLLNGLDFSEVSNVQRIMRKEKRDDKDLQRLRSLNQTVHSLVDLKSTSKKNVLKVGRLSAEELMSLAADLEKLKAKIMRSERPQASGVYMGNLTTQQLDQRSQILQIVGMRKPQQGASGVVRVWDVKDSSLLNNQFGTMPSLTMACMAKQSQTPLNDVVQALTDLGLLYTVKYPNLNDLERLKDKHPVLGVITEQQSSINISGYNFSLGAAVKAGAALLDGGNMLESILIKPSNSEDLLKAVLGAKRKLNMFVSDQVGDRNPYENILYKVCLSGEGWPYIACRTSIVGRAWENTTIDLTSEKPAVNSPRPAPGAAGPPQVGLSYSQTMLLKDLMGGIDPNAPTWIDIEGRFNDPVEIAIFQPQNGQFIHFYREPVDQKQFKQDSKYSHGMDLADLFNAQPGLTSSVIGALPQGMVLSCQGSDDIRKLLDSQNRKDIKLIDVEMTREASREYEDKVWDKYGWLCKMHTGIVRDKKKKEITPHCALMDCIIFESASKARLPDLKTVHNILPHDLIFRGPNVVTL

SMILES	Potency [1]	Potency [2]	Potency [3]	Potency [4]
COc1cc2c(N3CCN(C(=O)Nc4ccc(OC(C)C)cc4)CC3)ncnc2cc1OCCCN1CCCCC1	inactive	inactive	inactive	inactive
CN1CCC(=C2c3ccccc3C=Cc3ccccc32)CC1	inactive	inactive	inactive	inactive
CN(C)CCC=C1c2ccccc2C=Cc2ccccc21	inactive	inactive	inactive	inactive
C[C@H]1O[C@H](O[C@H]2[C@H](O)[C@@H](O)[C@@H](O[C@H]3[C@H](O)[C@@H](O)[C@H](O)O[C@@H]3CO)O[C@@H]2CO)[C@H](O)[C@@H](O)[C@@H]1N[C@H]1C=C(CO)[C@@H](O)[C@H](O)[C@H]1O	inactive	inactive	inactive	inactive
Oc1ccc(C2CNCCc3c2cc(O)c(O)c3Cl)cc1 (stereo not given)	inactive	inactive	inactive	inactive
COc1cc2c(cc1OC)C(=O)C(CC1CCN(Cc3ccccc3)CC1)C2 (stereo not given)	inactive	inactive	inactive	inactive
CC(=O)OCC(CCn1cnc2cnc(N)nc21)COC(C)=O	inactive	inactive	inactive	inactive
NC(=O)C(c1ccccc1)(c1ccccc1)[C@@H]1CCN(CCc2ccc3c(c2)CCO3)C1	inactive	inactive	inactive	inactive
CCn1cc(C(=O)O)c(=O)c2cc(F)c(N3CCNCC3)cc21	inactive	inactive	inactive	inactive
C=C(CC)C(=O)c1ccc(OCC(=O)O)c(Cl)c1Cl	inactive	inactive	inactive	inactive
Cc1ccc(-c2cc(C(F)(F)F)nn2-c2ccc(S(N)(=O)=O)cc2)cc1	inactive	inactive	inactive	inactive
CN(C)C(=N)N=C(N)N	inactive	inactive	inactive	inactive
C=C[C@H]1CN2CC[C@H]1C[C@@H]2[C@@H](O)c1ccnc2ccc(OC)cc12	inactive	inactive	inactive	inactive
NC(=Nc1ccccc1)Nc1ccccc1	inactive	inactive	inactive	inactive
Cn1cc[nH]c1=S	inactive	inactive	inactive	inactive
CCC(=O)O[C@H]1[C@H](O[C@@H]2[C@@H](C)[C@H](O[C@H]3C[C@@](C)(OC)[C@@H](O)[C@H](C)O3)[C@@H](C)C(=O)O[C@H](CC)[C@@](C)(O)[C@H](O)[C@@H](C)C(=O)[C@H](C)C[C@@]2(C)O)O[C@H](C)C[C@@H]1N(C)C	inactive	inactive	inactive	inactive
CCC[C@H](N[C@@H](C)C(=O)N1[C@H](C(=O)O)C[C@@H]2CCCC[C@@H]21)C(=O)OCC	inactive	inactive	inactive	inactive
CN(C)CCOC(C)(c1ccccc1)c1ccccn1 (stereo not given)	inactive	inactive	inactive	inactive
CC1=C(C(=O)O)N2C(=O)[C@@H](NC(=O)[C@H](N)c3ccc(O)cc3)[C@H]2SC1	inactive	inactive	inactive	inactive
NS(=O)(=O)c1cc2c(cc1Cl)NC=NS2(=O)=O	inactive	inactive	inactive	inactive
Cc1ccccc1C(=O)Nc1ccc(C(=O)N2CCCC(O)c3cc(Cl)ccc32)c(C)c1 (stereo not given)	inactive	inactive	inactive	inactive
CC1(C)NC(=O)N(c2ccc([N+](=O)[O-])c(C(F)(F)F)c2)C1=O	inactive	inactive	inactive	inactive
CNCCCC1c2ccccc2C=Cc2ccccc21	inactive	inactive	inactive	inactive
CC(C)OC(=O)C(C)(C)Oc1ccc(C(=O)c2ccc(Cl)cc2)cc1	inactive	inactive	inactive	inactive
C[C@@H]1C[C@H]2[C@@H]3CCC4=CC(=O)C=C[C@]4(C)[C@@]3(F)[C@@H](O)C[C@]2(C)[C@@]1(O)C(=O)CO	inactive	inactive	inactive	inactive
CN(C)[C@@H]1C(=O)C(C(N)=O)=C(O)[C@@]2(O)C(=O)C3=C(O)c4c(O)ccc(Cl)c4[C@@H](O)[C@H]3C[C@@H]12	inactive	inactive	inactive	inactive

SMILES	Potency [1]	Potency [2]	Potency [3]	Potency [4]
CCN(CCO)CCCC(C)Nc1ccnc2cc(Cl)ccc12 (stereo not given)	inactive	inactive	inactive	inactive
Cc1ccc(O)c([C@H](CCN(C(C)C)C(C)C)c2ccccc2)c1	inactive	inactive	inactive	inactive
CC[C@@]1(c2ccccc2)NC(=O)N(C)C1=O	inactive	inactive	inactive	inactive
CNCCCN1c2ccccc2CCc2ccccc21	inactive	inactive	inactive	inactive
C[C@@H](O)[C@H]1C(=O)N2C(C(=O)O)=C(S[C@@H]3CN[C@H](CNS(N)(=O)=O)C3)[C@H](C)[C@H]12	inactive	inactive	inactive	inactive
Cc1cccc(Nc2ccncc2S(=O)(=O)NC(=O)NC(C)C)c1	inactive	inactive	inactive	inactive
CC(CN(C)C)CN1c2ccccc2CCc2ccccc21 (stereo not given)	inactive	inactive	inactive	inactive
COC(c1ccccc1)(c1ccccc1)[C@H](Oc1nc(C)cc(C)n1)C(=O)O	inactive	inactive	inactive	inactive
OC(Cn1cncn1)(Cn1cncn1)c1ccc(F)cc1F	inactive	inactive	inactive	inactive
O=C(O)C(=O)c1cn(Cc2ccccc2)c2ccc(-c3ccc(OC(F)(F)F)cc3)cc12	inactive	inactive	inactive	inactive
CCCCNC(=O)NS(=O)(=O)c1ccc(C)cc1	inactive	inactive	inactive	inactive
CC1=NS(=O)(=O)c2cc(Cl)ccc2N1	inactive	inactive	inactive	inactive
Nc1cccc2c1CN(C1CCC(=O)NC1=O)C2=O (stereo not given)	inactive	inactive	inactive	inactive
COc1cc2c(cc1OC)[C@@H]1CC(=O)[C@@H](CC(C)C)CN1CC2	inactive	inactive	inactive	inactive
C[C@@H](O)[C@H]1C(=O)N2C(C(=O)O)=C(S[C@@H]3CN[C@H](C(=O)N(C)C)C3)[C@H](C)[C@H]12	inactive	inactive	inactive	inactive
Nc1ncn([C@@H]2O[C@H](CO)[C@@H](O)[C@H]2O)c(=O)n1	inactive		inactive	
C[C@@H](c1ncncc1F)C(O)(Cn1cncn1)c1ccc(F)cc1F (stereo not given in full)	inactive	inactive	inactive	inactive
CCCCNc1ccc(C(=O)OCCOCCOCCOCCOCCOCCOCCOCCOCCOC)cc1	inactive	inactive	inactive	inactive
O=C(c1ccc(OCCN2CCCCC2)cc1)c1c(-c2ccc(O)cc2)sc2cc(O)ccc12	inactive		inactive	
NS(=O)(=O)Cc1noc2ccccc12	inactive	inactive	inactive	inactive
Cc1ncc([N+](=O)[O-])n1CCO	inactive	inactive	inactive	inactive
CC(C)(C)NC(=O)[C@H]1CC[C@H]2[C@@H]3CC[C@H]4NC(=O)C=C[C@]4(C)[C@H]3CC[C@]12C	inactive	inactive		inactive
Cc1ccc(NC(=O)c2ccc(CN3CCN(C)CC3)cc2)cc1Nc1nccc(-c2cccnc2)n1	inactive		inactive	
CO[C@@H](C(=O)N1Cc2[nH]nc(NC(=O)c3ccc(N4CCN(C)CC4)cc3)c2C1)c1ccccc1	inactive	4.85 µM (active)	6.85 µM (active)	inactive
CC(C)[N+](C)(CCOC(=O)C1c2ccccc2Oc2ccccc21)C(C)C	inactive	inactive	inactive	inactive
CN(CCOc1ccc(NS(C)(=O)=O)cc1)CCc1ccc(NS(C)(=O)=O)cc1	inactive	inactive		inactive

— PubChem BioAssay (NCATS)
